# Several values for one entry are separate records, joined by “and”; a condition that tells them apart may be missing. Equal values may be shown once. Inconclusive results are not listed. Activity calls are given as the source filed them. Calls follow the shape of the dose curve; as a rule, active = well fitted curve in the direction sought with a large enough effect; inconclusive = small, poorly fitted or top-dose-only effect, or another doubt; inactive = no such curve, though single readings can be large; an effect the other way counts as inactive or inconclusive.
# Experiment: Quantitative highthroughput screen to assess conditional lethalithy of SEM cells grown in RPMI1640 with dialyzed fetal bovine serum (RPMI+ds) (AID 1963884); also: nearly all actives have a fitted effect of over 35% in size;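 as to viability: 100% = DMSO control wells and 0% = empty wells without cells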
# Details: SEM B-ALL cells, RPMI+dialyzed FBS, CellTiter-Glo viability, 48 h; series mostly up to 45.8 µM; viability: at the top concentration
# Method in brief: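 Each medium arm—HPLM with 10% dialyzed FBS, or RPMI1640 with 5 mM glucose and 10% untreated or dialyzed FBS—was screened against an 11-point, 3-fold compound titration for 48 h at 37 °C, with CellTiter-Glo luminescence as endpoint.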
# Potency is read from the fitted curve at half-maximal effect.
Compound,viability,Potency
CC(=Cc1ccccc1)C=C1SC(=S)N(CC(=O)O)C1=O,98.7% (inactive),
CC(=O)N1CCN(c2ccc(OCc3nn(C)c(C)c3-c3cccc4c(CCCOc5cccc6ccccc56)c(C(=O)O)n(Cc5cccnc5)c34)cc2)CC1,92.6% (inactive),
COc1ccc(Nc2nccc(NCCO)n2)cc1,74.8% (inactive),
C[C@@]12C[C@@]3(O)O[C@@H](O1)[C@]1(COC(=O)c4ccccc4)[C@@H]3C[C@@]12O[C@@H]1O[C@H](CO)[C@@H](O)[C@H](O)[C@@H]1O,98.8% (inactive),
CC(=O)NCCC(=O)N[C@@H](CCC(N)=O)C(=O)N[C@@H](CO)C(=O)N[C@@H](CCC(N)=O)C(=O)N[C@@H](CCC(N)=O)C(=O)N[C@H](C(=O)N[C@@H](Cc1ccccc1)C(=O)N[C@]1(C)CCCCCCC=CCCC[C@@](C)(C(=O)N[C@@H](CCC(N)=O)C(=O)N[C@@H](CC(N)=O)C(N)=O)NC(=O)[C@H](CC(C)C)NC(=O)[C@H](CC(C)C)NC(=O)[C@@H](CCCNC(=N)N)NC(=O)[C@H](Cc2c[nH]c3ccccc23)NC(=O)[C@H](CC(C)C)NC(=O)[C@H](CC(N)=O)NC1=O)[C@H](C)O,,2.64 µM (active)
O=c1c(-c2ccc(O)cc2)coc2cc(O)cc(O)c12,54.1% (inactive),
CCCCN1CCC(CNC(=O)c2c3n(c4ccccc24)CCCO3)CC1,70.5% (inactive),
CC(=O)N[C@@H]1[C@H](O[C@@H]2c3ccc(c(Cl)c3)Oc3cc4cc(c3O[C@H]3O[C@H](CO)[C@@H](O)[C@H](O)[C@H]3NC(=O)CCCCCCCC(C)C)Oc3ccc(cc3Cl)C[C@H]3NC(=O)[C@H](N)c5ccc(O)c(c5)Oc5cc(O)cc(c5)[C@H](NC3=O)C(=O)N[C@H]4C(=O)N[C@H]3C(=O)N[C@@H]2C(=O)N[C@@H](C(=O)O)c2cc(O)cc(O[C@H]4O[C@H](CO)[C@@H](O)[C@H](O)[C@H]4O)c2-c2cc3ccc2O)O[C@H](CO)[C@@H](O)[C@@H]1O,113% (inactive),
COc1ccc(-c2oc3c(CC=C(C)C)c(OC4O[C@H](CO)[C@@H](O)[C@H](O)[C@@H]4O)cc(O)c3c(=O)c2OC2O[C@@H](C)[C@H](O)[C@@H](O)[C@@H]2O)cc1 (stereo partly specified),,18.7 µM (active)
CCOC(=O)O[C@]1(C(=O)OCCl)CC[C@@H]2[C@H]3CCC4=CC(=O)C=C[C@]4(C)[C@@H]3[C@@H](O)C[C@@]21C,93.2% (inactive),
N#Cc1ccc(NC(=O)Nc2ccccc2Br)c2n[nH]nc12,93.1% (inactive),
O=C(C=Cc1ccc(O)cc1)c1ccc(O)cc1O,,18.7 µM (active)
COC1CCC(C(=O)c2ccc3nc4c(cc3c2)CCCO4)CC1 (stereo unspecified),,3.32 µM (active)
COc1ccc(-c2coc3cc(O)cc(O)c3c2=O)cc1,106% (inactive),
Cc1cccc(N(C)C(=S)Oc2ccc3ccccc3c2)c1,88.6% (inactive),
CC1(C)[C@H]2CC[C@]3(C)[C@@H](C(=O)C=C4[C@@H]5C[C@@](C)(C(=O)O)CC[C@]5(C)CC[C@]43C)[C@@]2(C)CC[C@@H]1O,98.7% (inactive),
O=c1[nH]c(=O)n([C@H]2C[C@@H](O)[C@@H](CO)O2)cc1C=CBr,77% (inactive),
C[C@H](NCc1ccc2c(c1)nc(NC(=O)c1ccc(-c3cn[nH]c3)s1)n2CCc1ccccc1)C(C)(C)C,,0.0743 µM (active)
CC(=O)O[C@]1(C(C)=O)CC[C@@H]2[C@@H]3C[C@H](C)C4=CC(=O)CC[C@]4(C)[C@H]3CC[C@@]21C,90.4% (inactive),
O=C1c2c(O)cc(O)cc2O[C@H](c2cc(O)c(O)c(O)c2)[C@H]1O,,5.26 µM (active)

# Experiment: Cellular viability qHTS for adrenocortical cancer (ACC) cell line SW-13 (AID 1963989); also: nearly all actives have a fitted effect of over 65% in size;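 as to activity (max response): cells grown in serum-free medium with ITS supplement; % is scaled to controls: 0 for no effect and ±100 for the full control effect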
# Details: SW-13 ACC cells viability, CellTiter-Glo, 48 h; activity (max response): stronger effect = lower value
# Method in brief: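 IC50 and maximal-response values come from four-parameter logistic fits of titration data. SW-13 cells in serum-free medium received compounds (up to 46 uM final) for 48 h before CellTiter-Glo luminescence.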
Compound,activity (max response),Potency
COc1ccc(Nc2nccc(NCCO)n2)cc1,5.92% (inactive),
C[C@]12CC[C@@H]3c4ccc(O)cc4CC[C@H]3[C@H]1[C@@H](O)[C@@H](O)[C@H]2O,-1.98% (inactive),
CC(=O)NCCC(=O)N[C@@H](CCC(N)=O)C(=O)N[C@@H](CO)C(=O)N[C@@H](CCC(N)=O)C(=O)N[C@@H](CCC(N)=O)C(=O)N[C@H](C(=O)N[C@@H](Cc1ccccc1)C(=O)N[C@]1(C)CCCCCCC=CCCC[C@@](C)(C(=O)N[C@@H](CCC(N)=O)C(=O)N[C@@H](CC(N)=O)C(N)=O)NC(=O)[C@H](CC(C)C)NC(=O)[C@H](CC(C)C)NC(=O)[C@@H](CCCNC(=N)N)NC(=O)[C@H](Cc2c[nH]c3ccccc23)NC(=O)[C@H](CC(C)C)NC(=O)[C@H](CC(N)=O)NC1=O)[C@H](C)O,,28.2 µM (active)
COC1CCC(N(C(=O)C2CCC(C)CC2)c2cc(C3=CCCCC3)sc2C(=O)O)CC1 (stereo unspecified),0.0132% (inactive),
NCc1c[nH]c(=S)n1[C@H]1CCc2c(F)cc(F)cc2C1,-7.85% (inactive),
CC(C)(N)C(=O)N[C@H](COCc1ccccc1)C(=O)N1CCC2(CC1)CN(S(C)(=O)=O)c1ccccc12,-9.29% (inactive),
N#Cc1ccc(NC(=O)Nc2ccccc2Br)c2n[nH]nc12,-2.82% (inactive),
S=c1nc[nH]c2nc[nH]c12,,8.2 µM (active) and 15.8 µM (active)
COC1CCC(C(=O)c2ccc3nc4c(cc3c2)CCCO4)CC1 (stereo unspecified),3.89% (inactive),
COc1ccc(-c2c(-c3ccc(O)cc3O)n[nH]c2C)cc1,-14.3% (inactive),
COc1ccc(-c2coc3cc(O)cc(O)c3c2=O)cc1,,31.6 µM (active)
Cc1cccc(N(C)C(=S)Oc2ccc3ccccc3c2)c1,2.38% (inactive),
CC(C)(C(=O)NCC(F)(F)C(F)(F)F)C(=O)N[C@@H]1C(=O)Nc2ccccc2-c2ccccc21,-5.79% (inactive),
NS(=O)(=O)c1ccc(NC2=CC(=O)c3ccccc3C2=O)cc1,-24.7% (inactive),
CC(Cc1ccc(O)c(O)c1)(NN)C(=O)O (stereo unspecified),0.463% (inactive),
O=C1c2ccccc2-c2n[nH]c3cccc1c23,-13.1% (inactive),
